From a collection of fitness landscapes (doi:10.1016/j.celrep.2020.107928)
Whole data set: some 81,000 sequences, median “one-hybrid fitness for binding NBS DNA” near -0.1, cut for the highest 2% near 0.36. The sample as a whole holds a higher share of the highest values than the screen did.

B1: Caulobacter ParB omega fusion; a variant is named by its letters at X, in order, B8GW30 (parent)
chain: MESVVVGEPGMSEGRRGLGRGLSALLGEVDAAPAQAPGEQLGGSREAPIEILQRNPDQPRRTFREEDLEDLSNSIREKGVLQPILVRPSPDTAGEYQIVAGERAWRAAQRAGLKTVPIMVRELDDLAVLEIGIIENVQRADLNVLEEALSYKVLMEKFERTQENIAQTIGKSXSHVANXMRLLXLPDEVQSYLVSGELTAXHARAIAAAADPVALAKQIIEGGLSVRETEALARKAPNLSAGKSKGGRPPRVKDTDTQALESDLSSVLGLDVSIDHRGSTGTLTITYATLEQLDDLCNRLTRGI

Variants of: B1
Assay: one-hybrid fitness for binding NBS DNA (the Noc-binding site; scaled: cognate 1, non-cognate 0); higher = stronger binding
Conditions: with NBS DNA site
Outline: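 Caulobacter ParB libraries with four specificity codons randomised were screened by bacterial one-hybrid selection in the E. coli USO strain, using a HIS3 reporter whose site lies 19 bp from the promoter. Selection ran for 48 hours at 37°C on M9 lacking histidine, with 0.1 mM IPTG and 5 mM 3-AT. Plasmids were Illumina-sequenced before and after selection, three replicate libraries were pooled, and variants with under 10 reads were dropped. Fitness is the log change in each variant's read ratio to wild type, rescaled against the cognate and non-cognate sites.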

one-hybrid fitness for binding NBS DNA, 0.331:
QLKQ

one-hybrid fitness for binding NBS DNA, 0.397:
QIAR

one-hybrid fitness for binding NBS DNA, 0.45:
RYHT

one-hybrid fitness for binding NBS DNA, 0.757:
RRAR

one-hybrid fitness for binding NBS DNA, 0.243:
RHIT

one-hybrid fitness for binding NBS DNA, 0.298:
QCVA

one-hybrid fitness for binding NBS DNA, 0.365:
QLKN

one-hybrid fitness for binding NBS DNA, 0.381:
RYQT

one-hybrid fitness for binding NBS DNA, 0.373:
RYGT

one-hybrid fitness for binding NBS DNA, 0.242:
RFQT

one-hybrid fitness for binding NBS DNA, 0.583:
RHRT

one-hybrid fitness for binding NBS DNA, 0.287:
RHYT

one-hybrid fitness for binding NBS DNA, 0.418:
RSQT

one-hybrid fitness for binding NBS DNA, 0.513:
RCQT

one-hybrid fitness for binding NBS DNA, 0.357:
RRAG

one-hybrid fitness for binding NBS DNA, 0.33:
RHLT

one-hybrid fitness for binding NBS DNA, 0.329:
RIQT

one-hybrid fitness for binding NBS DNA, 0.487:
QLKH

one-hybrid fitness for binding NBS DNA, 0.728:
RRFR

one-hybrid fitness for binding NBS DNA, 0.426:
RYGS

one-hybrid fitness for binding NBS DNA, 0.692:
QRKA

one-hybrid fitness for binding NBS DNA, 0.306:
RRAM

one-hybrid fitness for binding NBS DNA, ≤ 0.2:
YRHS
RYGF
RYGC
RYQY
RYQF
RYHG
RYGD
RYHQ
RYGN
TIRS
SHCW
PSRV
QMAC
DGSR
HLCR
TSRL
VDPI
VKWG
NFAR
TAGV
NERC
VQTI
RMTM
VKPG
MIPC
QIAH
QSAD
QEAR
QSAH
QPAR
PIRY
TWMC
IDTL
TIIR
NVDM
SALS
QLKD
QLVH
QPKN
QLVN
QLVS
QLKP
HLWL
WMPR
DMKY
PLDP
TIRA
EGSN
LRCP
GCSF
HDFR
DATM
TSVL
CRHF
RHPT
RAQC
RAQP
RDQT
CHYG
ASMD
FIRR
MIQP
RPQT
QPVA
NRKA
DRKA
TSKG

one-hybrid fitness for binding NBS DNA, 0.526:
QSAR

one-hybrid fitness for binding NBS DNA, 0.643:
QCAR

one-hybrid fitness for binding NBS DNA, 0.573:
QLKS

one-hybrid fitness for binding NBS DNA, 0.445:
QCKN

one-hybrid fitness for binding NBS DNA, 0.359:
QSKN

one-hybrid fitness for binding NBS DNA, 0.301:
QIFR

one-hybrid fitness for binding NBS DNA, 0.395:
RAQT

one-hybrid fitness for binding NBS DNA, 0.39:
RHQT

one-hybrid fitness for binding NBS DNA, 0.511:
QRVA
